The list is not random: actives were taken first. Their share in the collection is about 2.4%.
SENP6 block = SENP6 protease inhibition. inhibition, % at 10 µM. AID 2599. Recombinant SENP6 catalytic domain, aminoluciferin luminescence. actives 1.8% (n = 330,000);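 active = inhibition above about 50% at the single tested dose, limit read from the data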
SENP8 block-1 = SENP8 protease inhibition | Q96LD8 | purified SENP8, Z-RLRGG-aminoluciferin cleavage, luminescence | inhibition, % at 10 µM | actives 1.2% (n = 330,000) | AID 2540; in the data active = inhibition above about 50%
Target sequence (Q96LD8 whole entry, looked up): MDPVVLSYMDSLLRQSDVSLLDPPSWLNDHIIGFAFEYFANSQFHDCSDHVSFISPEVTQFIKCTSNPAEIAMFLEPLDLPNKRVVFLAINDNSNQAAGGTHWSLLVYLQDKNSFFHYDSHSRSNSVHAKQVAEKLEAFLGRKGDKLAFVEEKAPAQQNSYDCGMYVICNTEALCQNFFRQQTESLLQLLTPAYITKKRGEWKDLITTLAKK
SENP7 block = SENP7 protease inhibition | Q9BQF6 | recombinant SENP7, Z-RLRGG-aminoluciferin luminescence, 40 min | inhibition, % at 5 µM | actives 1.5% (n = 330,000) | AID 434973;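 active = inhibition above about 50% at the single test dose, limit read from the data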
SENP8 block-2 = inhibitors of human SENP8 protease | recombinant SENP8, Nedd8 substrate fluorescence | inhibition, % at 20 µM | actives 0.64% (n = 360,000) | AID 602440; in the data active = inhibition mostly above about 40%, no sharp cut-off; inactive = mostly below about 27%
Platelet DG rel = platelet dense granule release activity | actives 0.22% (n = 300,000) | inhibition, %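 (compounds screened at 7.5 µM in platelet-rich plasma)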 | human platelet-rich plasma, SFLLRN dense granule ATP release, luminescence | AID 1663;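 active = mean replicate score, as percent of positive control, at or above 50; inconclusive = mean below 50 but at least one replicate at or above 50; inactive = mean and every replicate below 50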
SENP8 confirm = confirmation of human SENP8 protease inhibitors; shares compounds with SENP7 block; Recombinant SENP8, Z-RLRGG-aminoluciferin luminescence, 60 min; inhibition, % at 12.5 µM; actives 40% (n = 6,200);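 active = mean inhibition across replicates above about 50%, limit read from the data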
SENP6 conf = human SENP6 inhibition, confirmed | shares compounds with SENP7 block | recombinant SENP6, Z-RLRGG-aminoluciferin luminescence | inhibition, % at 12.5 µM | actives 58% (n = 6,200) | AID 488915
SENP7 conf = human SENP7 inhibition, confirmed | actives 69% (n = 6,200) | shares compounds with SENP7 block | inhibition, % at 12.5 µM | recombinant SENP7, Z-RLRGG-aminoluciferin luminescence, 40 min | AID 488917
Casp3 SENP sel = selectivity test for SENP inhibitors: human caspase-3 inhibition | shares compounds with SENP7 block | actives 60% (n = 6,200) | inhibition, % at 12.5 µM | purified caspase-3, Z-DEVD-aminoluciferin luminescence, 60 min | AID 488918;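 active = mean inhibition above about 50%, limit read from the data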
Target sequence (P42574 28-227 limits assumed): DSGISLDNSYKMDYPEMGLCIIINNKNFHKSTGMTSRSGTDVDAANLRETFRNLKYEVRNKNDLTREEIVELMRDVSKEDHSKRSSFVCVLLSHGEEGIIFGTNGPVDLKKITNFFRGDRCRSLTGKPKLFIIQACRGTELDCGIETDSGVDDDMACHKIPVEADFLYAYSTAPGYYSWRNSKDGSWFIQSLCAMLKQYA
SENP luc ctr = interferes with luciferase luminescence in SENP counter-screen. AID 488919. actives 39% (n = 6,200). Pre-incubated SENP8/Z-RLRGG-aminoluciferin, luciferase luminescence interference. shares compounds with SENP7 block. inhibition, % at 12.5 µM;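 active = mean inhibition above about 50% when retested at one dose, limit read from the data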
Each line names hits and unclear results; the compound was inactive in the other large screens (follow-up assays come after a bar, where shown).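 The calls were made as follows, unless noted: active = mean inhibition above about 50% in the one-dose retest (limit read from the data); inactive = the rest.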

CN(C)c1nn(C(=O)Nc2ccc(Cl)cc2Cl)cc1-c1ccccc1	SENP7 block 101 | SENP8 confirm inactive | SENP6 conf inactive | SENP7 conf inactive | Casp3 SENP sel inactive | SENP luc ctr inactive
Cc1ccc(NC(=O)c2ccc([N+](=O)[O-])o2)cc1C	SENP6 block 75.9, SENP8 block-1 60.7, SENP7 block 87.3 | SENP8 confirm 80.8 | SENP6 conf 80.4 | SENP7 conf 94.1 | Casp3 SENP sel 78.6 | SENP luc ctr 79.8
C=CCn1c(=O)/c(=C/c2ccsc2)s/c1=C(\C#N)C(=O)NCCN1CCOCC1	none (no result: SENP6 block, SENP8 block-1, SENP7 block, Platelet DG rel)
CN1C(=O)/C(=C/c2coc3ccc(O)cc3c2=O)SC1=S	SENP6 block 79, SENP8 block-1 56, SENP7 block 80 | SENP8 confirm inactive | SENP6 conf inactive | SENP7 conf inactive | Casp3 SENP sel inactive | SENP luc ctr inactive
O=C(Nc1cccnc1)c1cc(-c2ccccc2O)on1	SENP8 block-1 88, SENP7 block 96 | SENP8 confirm 73 | SENP6 conf 72 | SENP7 conf 99 | Casp3 SENP sel 91 | SENP luc ctr 89
COc1cc2c(cc1OC)-c1cc(NC3CC3)nc(=O)n1CC2	none
COC(=O)c1[nH]c2ccccc2c1NC(=O)Oc1ccccc1	none
COc1cccc(C2=NCCc3cc4c(cc32)OCO4)c1OC	none
COc1ccc(-c2cc(O)cc(O)c2)cc1	SENP6 block 70, SENP7 block 60 | SENP8 confirm inactive | SENP6 conf inactive | SENP7 conf 60 | Casp3 SENP sel inactive | SENP luc ctr inactive
CC(NC(=O)C1CCC(CNS(=O)(=O)c2ccc3c(c2)C(C)(C)C(=O)N3C)CC1)c1ccccc1 (stereo not given)	none
CCN(C(=O)CSc1ccc2ccccc2n1)C1CCCCC1	none (no result: Platelet DG rel)
C[n+]1ccc(/C=C/c2c[nH]c3ccc(F)cc23)cc1	none
CCc1ccc(C(=O)Nc2cc(S(=O)(=O)N3CCOCC3)ccc2N2CCOCC2)cc1	none (no result: Platelet DG rel)
Cc1ccc(NC(=O)COc2ccc3c(c2)OCO3)c(Cl)c1	SENP7 block 62 (no result: Platelet DG rel) | SENP8 confirm inactive | SENP6 conf inactive | SENP7 conf inactive | Casp3 SENP sel inactive | SENP luc ctr inactive
COc1ccc(NC(=O)Nc2ccc(N(C)C)cc2)cc1	SENP6 block 80.7, SENP7 block 76.9 | SENP8 confirm inactive | SENP6 conf 69.9 | SENP7 conf 89.9 | Casp3 SENP sel 85.3 | SENP luc ctr inactive
Brc1ccc(N/N=C(/N=Nc2nn[nH]n2)c2ccccc2)cc1	none
CC(=O)c1sc(NC(=O)c2ccccc2)nc1-c1ccccc1	SENP6 block 75, SENP8 block-1 63, SENP7 block 61 | SENP8 confirm inactive | SENP6 conf 71 | SENP7 conf 88 | Casp3 SENP sel 51 | SENP luc ctr 54
Cc1ccc(-c2nnc3sc(-c4ccncc4)nn23)cc1	SENP7 block 57 | SENP8 confirm inactive | SENP6 conf inactive | SENP7 conf inactive | Casp3 SENP sel inactive | SENP luc ctr inactive
COc1ccc2cc(-c3cc(C(=O)O)c4ccccc4n3)ccc2c1	SENP6 block 83, SENP8 block-1 54, SENP7 block 63 | SENP8 confirm 73 | SENP6 conf 72 | SENP7 conf 88 | Casp3 SENP sel 81 | SENP luc ctr inactive
COc1cccc(NC(=O)COC(=O)COc2ccccc2[N+](=O)[O-])c1	none
CC1(C(=O)NS(=O)(=O)c2ccccc2Cl)CCN1C(=O)CCc1cccs1 (stereo not given)	none (no result: SENP6 block, SENP8 block-1, SENP7 block, Platelet DG rel)
CC1Sc2ccc(C(=O)OCc3ccccc3Cl)cc2NC1=O (stereo not given)	SENP6 block 54.9, SENP7 block 70.2 | SENP8 confirm inactive | SENP6 conf inactive | SENP7 conf inactive | Casp3 SENP sel inactive | SENP luc ctr inactive
N/C(=N\OC(=O)c1ccc(F)cc1)c1ccccc1	SENP6 block 97, SENP8 block-1 91, SENP7 block 98 | SENP8 confirm 96 | SENP6 conf 96 | SENP7 conf 102 | Casp3 SENP sel 97 | SENP luc ctr 94
O=C(Nc1nnc(C(F)(F)F)s1)c1ccc(Br)s1	SENP6 block 53, SENP8 block-1 73, SENP7 block 62 | SENP8 confirm inactive | SENP6 conf 53 | SENP7 conf 77 | Casp3 SENP sel inactive | SENP luc ctr inactive
Nc1nccc(/C=C/c2ccc(Cl)cc2)n1	SENP6 block 80, SENP8 block-1 75, SENP7 block 75 | SENP8 confirm 74 | SENP6 conf 85 | SENP7 conf 94 | Casp3 SENP sel 79 | SENP luc ctr inactive
COc1ccc(S(=O)(=O)Nc2ccccc2C(=O)NCc2cccnc2)cc1OC	none
Cc1nn(-c2ccccc2)c(C)c1/C=N/Nc1nc2ccccc2[nH]1	SENP8 block-1 74.1, SENP7 block 74.6 | SENP8 confirm 84.3 | SENP6 conf 83.7 | SENP7 conf 94.0 | Casp3 SENP sel 74.0 | SENP luc ctr 83.2
COc1ccc(NC(=O)C(NS(=O)(=O)c2ccc3c(c2)CCCN3C(C)=O)C(C)C)c(OC)c1 (stereo not given)	SENP7 block 101.6 | SENP8 confirm inactive | SENP6 conf inactive | SENP7 conf inactive | Casp3 SENP sel inactive | SENP luc ctr inactive
COc1cccc(NC(=O)Nc2ccccc2Br)c1	SENP6 block 89.5, SENP8 block-1 66.0, SENP7 block 82.2 | SENP8 confirm 76.6 | SENP6 conf 77.9 | SENP7 conf 93.8 | Casp3 SENP sel 69.8 | SENP luc ctr inactive
CCSc1nnc(NC(=O)c2ccco2)s1	none
COc1ccc(-c2cc3ccc(OCC(C)=O)cc3oc2=O)cc1	none
C(=N\Nc1nc2ccccc2[nH]1)/c1ccc2c(c1)OCO2	none (no result: SENP6 block, SENP8 block-1, SENP7 block)
COc1ccc(-c2nc(C#N)c(N3CCCCCC3)o2)cc1	SENP7 block 84 | SENP8 confirm inactive | SENP6 conf inactive | SENP7 conf inactive | Casp3 SENP sel inactive | SENP luc ctr inactive
O=c1sc2ccccc2c(N2CCOCC2)c1[N+](=O)[O-]	SENP6 block 57 | SENP8 confirm inactive | SENP6 conf inactive | SENP7 conf 50 | Casp3 SENP sel 70 | SENP luc ctr 55
N/C(=N\OC(=O)c1ccc(Cl)cc1)c1ccccn1	SENP6 block 93.5, SENP8 block-1 96.5, SENP7 block 98.9, Platelet DG rel 52.1 | SENP8 confirm 87.8 | SENP6 conf 98.9 | SENP7 conf 102.9 | Casp3 SENP sel 98.4 | SENP luc ctr 79.0
CCCCc1nc2cc(C(=O)NCc3cc(C)n(C)n3)ccc2o1	none

Compound activity as filed in PubChem BioAssay.
